Data taken from PubChem BioAssay (NCATS).
Inconclusive results are not listed. The source made the active and inactive calls. Calls follow the shape of the dose curve; as a rule, active = well fitted curve in the direction sought with a large enough effect; inconclusive = small, poorly fitted or top-dose-only effect, or another doubt; inactive = no such curve, though single readings can be large; an effect the other way counts as inactive or inconclusive. Positions of bridges follow the written chain, without caps; N, C: chain ends. Non-standard residues stand in square brackets, D forms with d. Residues, ends and D or L forms follow the SMILES beside them. ξ: configuration not given here. *: point of attachment. Octanoyl(6-Me) = CCC(C)CCCCC(=O)*; ξThr(3R) = C[C@@H](O)C(N)C(=O)O; dDab = NCC[C@@H](N)C(=O)O; Dab = NCC[C@H](N)C(=O)O

How the values were obtained:
[1] = Quantitative High-Throughput drug screen in 47 multiple myeloma cell lines against the NCATS MIPE library collection: Karpas620_DSMZ cell viability assay (AID 1918959); also: nearly all actives have a fitted effect of over 30% in size
Outline: (§1)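 Relative luminescence from CellTiter-Glo served as the viability signal, referenced to DMSO-treated (100%) and cell-free medium (0%) controls. Treatment lasted 48 hours at 37C with 500 cells per well.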

[2] = Quantitative High-Throughput drug screen in 47 multiple myeloma cell lines against the NCATS MIPE library collection: KHM11_PLB cell viability assay (AID 1918962); also: nearly all actives have a fitted effect of over 35% in size
Outline: as §1

[3] = Quantitative High-Throughput drug screen in 47 multiple myeloma cell lines against the NCATS MIPE library collection: JIM3_ECACC cell viability assay (AID 1918963; also: nearly all actives have a fitted effect of over 35% in size)
Outline: as §1

[4] = Quantitative High-Throughput drug screen in 47 multiple myeloma cell lines against the NCATS MIPE library collection: KMM1_JCRB cell viability assay (AID 1918960); also: nearly all actives have a fitted effect of over 30% in size
Outline: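 CellTiter-Glo luminescence after 48 h exposure gives viability, scaled between DMSO-only (100%) and media-only (0%) controls. Library compounds are pinned onto 500 myeloma cells per well, incubated at 37C with 5% CO2.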

[5] = Quantitative High-Throughput drug screen in 47 multiple myeloma cell lines against the NCATS MIPE library collection: Karpas417_ECACC cell viability assay (AID 1918961); settings: Karpas417 myeloma viability, CellTiter-Glo ATP luminescence, 48 h; viability (% of DMSO): at 45.8 µM (top of the series)
Outline: as §1

[6] = Quantitative High-Throughput drug screen in 47 multiple myeloma cell lines against the NCATS MIPE library collection: INA6_PLB cell viability assay (AID 1918965; also: nearly all actives have a fitted effect of over 55% in size)
Outline: as §1

[7] = Quantitative High-Throughput drug screen in 47 multiple myeloma cell lines against the NCATS MIPE library collection: H1112_PLB cell viability assay (AID 1918967; also: nearly all actives have a fitted effect of over 30% in size)
Outline: (§2)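 CellTiter-Glo luminescence (ATP) after 48 h compound exposure, 37C/5% CO2; 500 cells/well; MIPE 4.0 approved/investigational drugs pinned in; DMSO = 100%, media only = 0% viability.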

[8] = Quantitative High-Throughput drug screen in 47 multiple myeloma cell lines against the NCATS MIPE library collection: JJN3_DSMZ cell viability assay (AID 1918966; also: nearly all actives have a fitted effect of over 50% in size)
Outline: as §2

[9] = Quantitative High-Throughput drug screen in 47 multiple myeloma cell lines against the NCATS MIPE library collection: JIM1_ECACC cell viability assay (AID 1918964)
Outline: as §2
Potency is read from the fitted curve at half-maximal effect.

CCCCC(=O)O[C@]1(C(=O)CO)[C@@H](C)C[C@H]2[C@@H]3CCC4=CC(=O)C=C[C@]4(C)[C@@]3(F)[C@@H](O)C[C@@]21C
inactive: Potency [1] | Potency [2] | Potency [3]

CC[C@H]1OC(=O)[C@H](C)[C@@H](O[C@H]2C[C@@](C)(OC)[C@@H](O)[C@H](C)O2)[C@H](C)[C@@H](O[C@@H]2O[C@H](C)C[C@H](N(C)C)[C@@H]2O)[C@](C)(OC)C[C@@H](C)C(=O)[C@H](C)[C@@H](O)[C@]1(C)O
inactive: Potency [1] | Potency [4] | Potency [5] | Potency [3] | Potency [6] | Potency [7]

CON=C(C(=O)N[C@@H]1C(=O)N2C(C(=O)O)=C(CSC(=O)c3ccco3)CS[C@H]12)c1csc(N)n1
inactive: Potency [1] | Potency [4] | Potency [6] | Potency [8]

CC(N[C@H]1CCCC[C@H]1NC(=O)c1ccc(Cl)cc1)c1cccc2ccccc12 (stereo partly drawn)
active: Potency [1] 0.132 µM | Potency [5] 0.0469 µM | Potency [7] 20.9 µM

CC(C(C)N1CC(=O)NC(=O)C1)N1CC(=O)NC(=O)C1 (stereo not drawn)
inactive: Potency [1] | Potency [4] | Potency [3] | Potency [7]

Nc1cccc2c1C(=O)N(C1CCC(=O)NC1=O)C2=O (stereo not drawn)
active: Potency [1] 0.0209 µM | Potency [6] 4.18 µM
inactive: Potency [4] | Potency [7]

C=CC1=C(C(=O)O)N2C(=O)[C@@H](NC(=O)C(=NO)c3csc(N)n3)[C@H]2SC1
inactive: Potency [1] | Potency [4] | Potency [2] | Potency [3] | Potency [9] | Potency [7]

O=C(Nc1ccc(Oc2ccnc3[nH]ccc23)c(F)c1)c1cccn(-c2ccc(F)cc2)c1=O
inactive: Potency [1]
active: Potency [4] 2.64 µM | Potency [5] 0.0047 µM | Potency [8] 20.9 µM

CC1(C)[C@H](O[C@H]2O[C@H](C(=O)O)[C@@H](O)[C@H](O)[C@H]2O[C@@H]2O[C@H](C(=O)O)[C@@H](O)[C@H](O)[C@H]2O)CC[C@@]2(C)[C@H]1CC[C@]1(C)[C@H]2C(=O)C=C2[C@H]3C[C@@](C)(C(=O)O)CC[C@]3(C)CC[C@]21C
inactive: Potency [1] | Potency [4] | Potency [5] | Potency [3] | Potency [7]

O=C(Nc1cccc(Nc2ncc(Br)c(NCCc3cnc[nH]3)n2)c1)N1CCCC1
inactive: Potency [1] | Potency [4]
active: Potency [2] 1.18 µM | Potency [3] 6.62 µM | Potency [6] 0.743 µM | Potency [8] 11.8 µM | Potency [7] 9.35 µM

CCN(C(=O)c1c(O)c2c(Cl)cccc2n(C)c1=O)c1ccccc1
inactive: Potency [3] | Potency [7]
active: Potency [1] 16.6 µM | viability (% of DMSO) [5] 104%

CCCNC(=O)[C@H]1O[C@H]1C(=O)N[C@H](C(=O)N1CCC[C@@H]1C(=O)OC)C(C)CC (stereo partly drawn)
active: Potency [1] 5.9 µM | Potency [4] 9.35 µM | Potency [5] 2.96 µM | Potency [3] 16.6 µM | Potency [6] 16.6 µM | Potency [8] 2.96 µM

Nc1nc2c(c(=O)[nH]1)N(C=O)[C@H](CNc1ccc(C(=O)N[C@@H](CCC(=O)O)C(=O)O)cc1)CN2
inactive: Potency [1] | Potency [4] | Potency [2] | Potency [3] | Potency [9] | Potency [6] | Potency [7]

C#C[C@]1(O)CC[C@@H]2[C@@H]3CCC4=CC(=O)CC[C@@H]4[C@H]3CC[C@@]21CC
inactive: Potency [1] | Potency [5] | Potency [2] | Potency [3] | Potency [9] | Potency [6] | Potency [7]

COc1ccnc2[nH]cc(C(=O)C(=O)N3CCN(C(=O)c4ccccc4)C[C@@H]3C)c12
active: Potency [8] 13.2 µM
inactive: Potency [1] | Potency [4] | Potency [3] | Potency [6] | Potency [7]

OC[C@H]1OC(O)C[C@@H](O)[C@H]1O (stereo partly drawn)
inactive: Potency [1] | Potency [5] | Potency [3] | Potency [7]

CCCCCCCCCCCCc1ccc(S(=O)(=O)Nc2nncs2)cc1
inactive: Potency [1] | Potency [4] | Potency [6] | Potency [7]

C[C@H](CCC(=O)O)[C@H]1CCC2C3C[C@H](O)[C@@H]4C[C@H](O)CC[C@]4(C)C3CC[C@@]21C (stereo partly drawn)
inactive: Potency [1] | Potency [4] | Potency [2] | Potency [9] | Potency [6] | Potency [7]

OC[C@@H](O)[C@@H](O)[C@H](O)[C@@H](O)CO
inactive: Potency [1] | Potency [4] | Potency [3] | Potency [9] | Potency [6] | Potency [8]

CCC[C@H]1C[C@H](C(=O)N[C@@H]([C@@H]2O[C@@H](SC)[C@@H](O)[C@@H](O)[C@@H]2O)[C@H](C)Cl)N(C)C1
inactive: Potency [1] | Potency [4] | Potency [7]
active: Potency [5] 0.0093 µM

CC(C)c1cc(C(C)C)c(CC(=O)NS(=O)(=O)Oc2c(C(C)C)cccc2C(C)C)c(C(C)C)c1
active: Potency [4] 4.69 µM | Potency [3] 7.43 µM
inactive: Potency [1] | Potency [7]

COc1cc([C@@H]2c3cc4c(cc3[C@@H](O[C@@H]3O[C@@H]5CO[C@@H](c6cccs6)O[C@@H]5[C@H](O)[C@@H]3O)[C@H]3COC(=O)[C@H]23)OCO4)cc(OC)c1O
active: Potency [1] 2.96 µM | Potency [4] 0.743 µM | Potency [3] 0.833 µM | Potency [9] 0.209 µM | Potency [6] 0.0469 µM | Potency [8] 13.2 µM | Potency [7] 0.59 µM

CC(C)N1[N]C(=C2C=c3cc(O)ccc3=N2)c2c(N)ncnc21
active: Potency [1] 5.9 µM | Potency [5] 0.0332 µM | Potency [2] 0.0833 µM | Potency [3] 0.264 µM | Potency [6] 1.18 µM | Potency [8] 0.209 µM | Potency [7] 4.18 µM

CCC(C)CCCCC(=O)N[C@@H](CCN)C(=O)NC(C(=O)N[C@H](CCN)C(=O)N[C@@H]1CCNC(=O)C([C@@H](C)O)NC(=O)[C@@H](CCN)NC(=O)[C@@H](CCN)NC(=O)[C@@H](CC(C)C)NC(=O)[C@H](Cc2ccccc2)NC(=O)[C@H](CCN)NC1=O)[C@@H](C)O (stereo partly drawn) ({Octanoyl(6-Me)}-[Dab][ξThr(3R)][dDab][dDab][Dab]F[dL][dDab][dDab][ξThr(3R)]; lactam 4-C)
inactive: Potency [1] | Potency [4] | Potency [3] | Potency [9] | Potency [8] | Potency [7]

C=C(C)[C@@H]1CC[C@]2(C)CC[C@]3(C)[C@H](CC[C@@H]4[C@@]5(C)CC[C@H](O)C(C)(C)[C@H]5CC[C@]43C)[C@@H]12
inactive: Potency [1] | Potency [4] | Potency [3] | Potency [9] | Potency [6] | Potency [8] | Potency [7]

Cn1cc(C[C@@H](N)C(=O)O)c2ccccc21
inactive: Potency [1] | Potency [4] | Potency [3] | Potency [7]

COc1cc(OC)c(NC(=O)Nc2cc(C)on2)cc1Cl
inactive: Potency [1] | Potency [4] | Potency [6] | Potency [7]

CCN(CC)CCCCNc1ncc2c(n1)N(C)C(=O)N(c1c(Cl)c(OC)cc(OC)c1Cl)C2
inactive: Potency [1] | Potency [4]
active: Potency [6] 11.8 µM | Potency [7] 16.6 µM

O=C(C[C@@H]1CC=CCCC(=O)O[C@H](c2ccccc2)CNC1=O)NCc1ccc(Cl)cc1
inactive: Potency [1] | Potency [4] | Potency [8]
active: viability (% of DMSO) [5] 118% | Potency [7] 4.69 µM

CCn1c(=O)c2c(nc(C=Cc3ccc(OC)c(OC)c3)n2C)n(CC)c1=O
inactive: Potency [1] | Potency [5] | Potency [8] | Potency [7]

CC(C)(C)[N+]([O-])=Cc1ccc(S(=O)(=O)O)cc1S(=O)(=O)O
inactive: Potency [1] | Potency [4] | Potency [3] | Potency [8] | Potency [7]

C[N+](C)([O-])CCNc1ccc(NCC[N+](C)(C)[O-])c2c1C(=O)c1c(O)ccc(O)c1C2=O
active: Potency [6] 16.6 µM
inactive: Potency [1] | Potency [4] | Potency [3] | Potency [7]

C#CCC(Cc1cnc2nc(N)nc(N)c2n1)c1ccc(C(=O)N[C@@H](CCC(=O)O)C(=O)O)cc1 (stereo partly drawn)
inactive: Potency [1] | Potency [5] | Potency [9]
active: Potency [3] 0.0469 µM | Potency [6] 0.0935 µM | Potency [8] 0.0662 µM | Potency [7] 0.132 µM

FC(F)c1nc2ccccc2n1-c1nc(N2CCOCC2)nc(N2CCOCC2)n1
active: Potency [2] 0.469 µM | Potency [3] 0.372 µM | Potency [6] 0.296 µM | Potency [8] 0.743 µM
